# Giardia killer: Small Molecules that selectively kill Giardia lamblia: qHTS; Giardia lamblia trophozoite viability; activity change, % at 7.66 µM, hits read low; 340,000 compounds, 0.15% hits; AID 540267, 2011; in the data active means activity change below about -80%; inconclusive means between about -30% and that limit;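 further: parasites exposed to compound for two days anaerobically before the ATP read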
#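 Luminescence from cellular ATP indicates surviving trophozoites (100 cells/well) following 48 hrs anaerobic compound treatment at 37 deg C; signal develops 15-30 min at room temperature.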
# Sfp PPTase inh: qHTS Assay for Inhibitors of Bacillus subtilis Sfp phosphopantetheinyl transferase (PPTase); 4'-phosphopantetheinyl transferase ffp (Bacillus subtilis), Q9F4F7; Biochemical Sfp PPTase activity, qHTS; Potency, µM, without a hit: largest response in the series, negative = inhibition, most hits filed as inhibitors; 310,000 compounds, 3.5% hits; AID 1490, 2009;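 further: the enzyme is Sfp with the accession as filed and its product quenches rhodamine fluorescence; potency means the concentration at half of the fitted maximal effect; 0% = enzyme reaction without inhibitor and -100% = no enzyme wells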
#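 With Hepes-Na pH 7.6 buffer containing 10 mM MgCl2, Sfp (15 nM) modified BHQ-2-YbbR (12.5 uM) using rhodamine-CoA (5 uM). Two reads 30 minutes apart at 525/598 nm yielded each well's rate.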
# Coupling enz: qHTS Assay for Inhibitors of Fructose-1,6-bisphosphate Aldolase from Giardia Lamblia: Coupling assay counterscreen | coupling enzyme system counterscreen, AmpLite Red fluorescence | activity change, negative = inhibition, % at 58.2 µM, hits read low | 290,000 compounds, 0.67% hits | AID 2472, 2010; in the data active means activity change below about -30%
#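 Compounds tested against the coupling enzymes alone at 57.5 uM final; readout was AmpLite Red fluorescence (525/598 nm) after 20 min at RT.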
# ELG1 DNA repair: qHTS screen for small molecules that inhibit ELG1-dependent DNA repair in human embryonic kidney (HEK293T) cells expressing luciferase-tagged ELG1 | 330,000 compounds, 2.3% hits | AID 504467, 2011 | Potency, µM (titrated, usually from 46.1 µM), for inactives: at the highest dose activity change, negative = inhibition, actives largely listed as inhibitors | HEK293T ELG1-luciferase reporter, luminescence, 16 h; DNA damage induced by 5-fluorouridine; further: potency means the concentration at half of the fitted maximal effect; nearly all actives have a fitted effect of over 55% in size
#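 Overnight (16 hr) co-exposure of 2,000 cells/well to 5-fluorouridine and compound at 37 °C preceded detection. Luciferase was quantified via ONE-Glo luminescence; loss of signal denotes inhibition.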
# An asterisk follows results filed as active; u = inconclusive; x = not tested or not shown. Shown are actives, neighbours in structure and some others; about 5.5% of the full set was active somewhere. Unless noted, the call rests on the fitted dose curve; in most records, active means well fitted curve in the direction sought with a large enough effect; inconclusive means small, poorly fitted or top-dose-only effect, or another doubt; inactive means no such curve, though single readings can be large; an effect the other way counts as inactive or inconclusive. Unless noted, on the % scale 0 is the no-effect control and ±100 the full control effect.
SMILES,Giardia killer,Sfp PPTase inh,Coupling enz,ELG1 DNA repair
C/C(=N\Nc1ccc2nncn2n1)c1ccco1,28.6,-3.7%,3.4,u
CC(C)(C)OC(=O)N1C2C=CC1C1=COCCN1C2=O (stereo not given),3.8,10.0%,-5.1,x
S=C1NC=NC2N=CNC12 (stereo not given),x,14.1µM*,x,x
Cc1c(-c2ccccc2)oc2c(C(=O)OCC(=O)Nc3ccc(F)cc3)cccc2c1=O,1.3,-2.6%,3.1,10.3µM*
COc1ccc(C(=S)N2CCOCC2)cc1OC(=O)c1ccc([N+](=O)[O-])cc1,6.3,50.1µM*,-0.2,7.2%
NC(N)=Nc1nc(-c2ccccc2)c2ccccc2n1,3.9,50.1µM*,-0.1,-9.0%
Cc1ccc(OCCCCn2cnc3ccccc32)c(C)c1,-9.1,50.1µM*,-2.5,-16.9%
Cc1ccc2[nH]c(=O)c(C(c3nnnn3C3CCCC3)N(Cc3cccnc3)Cc3ccco3)cc2c1 (stereo not given),1.4,-12.4%,-0.1,u
CCc1ccc(NC(=O)Nc2cccs2)cc1,-24.9,50.1µM*,1.1,u
Cc1c(NC(=O)COC(=O)c2cc(-c3ccc(-c4ccccc4)cc3)nc3ccccc23)c(=O)n(-c2ccccc2)n1C,u,50.1µM*,-1.8,u
CC(=O)c1cccc(CN2CCCC(C(=O)Nc3ccc(-c4ccco4)cc3)C2)c1 (stereo not given),-16.6,56.2µM*,-0.8,u
CCOC(=O)C1=C(CC)Nc2ccccc2N=C1NC(=O)Nc1ccc(Cl)c(Cl)c1,-3.6,u,-3.7,18.4µM*
CCOC(=O)c1c(N)sc2c1CCC1C(=O)N(C3CCCCC3)C(=O)C21 (stereo not given),7.5,20µM*,-1.2,u
CC(C)C[C@H](NC(=O)[C@H](CO)NC(=O)CNC(=O)[C@H](CCCCN)NC(=O)[C@H](CCCN=C(N)N)NC(=O)[C@H](C)NC(=O)[C@H](Cc1ccccc1)NC(=O)[C@@H](N)CCCN=C(N)N)C(=O)N[C@@H](CCCN=C(N)N)C(=O)N[C@@H](CCC(N)=O)C(=O)N[C@@H](CCCCN)C(=O)N[C@@H](CC(N)=O)C(=O)N[C@H](C(=O)O)C(C)C,x,11.0%,1.6,x
CC(=O)Nc1ccc(C2=NNC(=NCC3CCCO3)SC2)cc1 (stereo not given),12.9,39.8µM*,-0.7,u
CC1(C)OC2OC(C3COC(=O)O3)C(OC(=O)c3ccccc3)C2O1 (stereo not given),16.8,x,x,x
O=C(O)c1cc(N/N=C/c2ccc(N3CCOCC3)s2)ccc1Cl,-3.6,56.2µM*,-0.6,u
CCOC(=O)c1[nH]c2ccc(C)cc2c1N=CN(CC)CC,-7.0,12.8%,4.4,16.2%
Cc1ccc(S(=O)(=O)N(C)C)cc1NC(=S)N1CCN(Cc2ccc3c(c2)OCO3)CC1,-21.8,5.9%,-2.2,8.2µM*
Cc1cc(C)cc(C(=O)NCC(=O)N2CCC(C(N)=O)CC2)c1,22.9,x,x,u
CSCCC(NC(=O)/C(=C/c1ccco1)NC(=O)c1ccco1)C(=O)O (stereo not given),42.5,x,x,x
O=C(N/N=C\c1ccc([N+](=O)[O-])s1)C1COc2ccccc2O1 (stereo not given),-85.1*,-6.7%,0.2,u
COC(=O)c1sccc1NC(=O)c1c(Cl)cccc1Cl,-2.7,0.5%,0.9,-7.1%
O=C(c1ccc([N+](=O)[O-])o1)N1CCCCCC1,-90.9*,x,x,5.4%
COc1cc(/C=C/C(=O)O[C@H]2[C@H](O[C@@H]3O[C@@H](C)[C@H](O)[C@@H](O)[C@H]3O)[C@@H](O)[C@H](OCCc3ccc(O)c(OC)c3)O[C@@H]2CO)ccc1O,0.5,x,x,u
SMILES,Giardia killer,Sfp PPTase inh,Coupling enz,ELG1 DNA repair
COc1cc2c(cc1OC)C(C)N(C(=O)c1sccc1C)CC2 (stereo not given),-23.9,18.6%,x,-1.2%
CN(C)c1cncc(C(=O)O)c1,17.1,56.2µM*,-55.0*,7.6%
CCNC(=O)/C(C#N)=C/c1c(N2CCN(c3ccccc3)CC2)nc2ccccn2c1=O,3.6,24.7%,1.3,14.4%
Cc1sc(NC(=O)c2ccco2)c(CN2CCN(Cc3ccccc3)CC2)c1C,25.9,-8.9%,-11.0,13µM*
CCCCCC(=O)N/N=C/c1ccc([N+](=O)[O-])o1,-103.0*,-1.6%,-2.7,x
O=C(C[C@H]1C/C=C\CC[C@@H](Cc2ccc(F)cc2)C(=O)OC[C@H]2CCCN2C1=O)N[C@H](CO)Cc1ccccc1,18.5,x,x,23.1µM*
COC(=O)c1cc(C)nc2c1C(=O)C(=O)C=C2N1CCOCC1,-3.2,-10.9%,-79.2*,5.17µM*
FC(F)(F)c1ccc(CN2C[C@@H]3C(c4ccc(C(F)(F)F)cc4)C4(c5ccccc5)CC3(C4)[C@H]2c2ccccc2)cc1 (stereo not given in full),x,8.9%,-1.9,x
O=C(O)c1ccccc1SC1CC(=O)N(c2ccccc2)C1=O (stereo not given),3.1,79.4µM*,3.0,1.4%
CCCNC(=O)c1ccc(CN2CCc3ccccc3C2)cc1,17.9,9.6%,2.6,-13.1%
Cc1ccc(C(=O)NCc2ccco2)cc1S(=O)(=O)N1CCCCC1,0.8,-23.0%,5.3,-14.3%
Cc1ccc(C(C(=O)NCc2ccc(F)cc2)N(Cc2ccco2)C(=O)c2snc(C(N)=O)c2N)o1 (stereo not given),-15.0,5.5%,-2.7,20.6µM*
COc1ccc(-c2nnc3n2N=C(c2ccccc2OC)CS3)cc1,x,-7.3%,0.4,x
CC12CCC(C(=O)N/N=C/c3ccc(O)cc3O)(OC1=O)C2(C)C (stereo not given),-7.0,2.0%,1.4,13µM*
O=C(NNc1nc(-c2ccccc2)cs1)c1ccccc1,-1.4,44.7µM*,-1.5,u
O=C(Nc1nc2cc3c(cc2s1)OCCO3)c1cccc(N2C(=O)CCC2=O)c1,u,-4.8%,3.1,u
O=C(CCc1nnc(-c2ccsc2)o1)N1CCc2c(Cl)cccc2C1,-0.4,8.8%,1.3,u
COCCCNC(=O)C[C@H]1C[C@H](C(=O)N(C(C)C)C(C)C)[C@@]2(C)c3[nH]c4ccc(Cl)cc4c3CCN2C1=O,14.3,x,x,-15.1%
CCN1/C(=C\C=C2\C(=O)N(C)C(=S)N2C)Sc2ccccc21,-16.8,39.8µM*,-0.7,u
CC[C@H](C)Cc1cn([C@@H](CCCN=C(NC(=O)OC(C)(C)C)NC(=O)OC(C)(C)C)C(=O)NCCCCCCCCCCC(=O)N2CCN(C(=O)OC(C)(C)C)CC2)nn1,28.1,x,x,7.3µM*
COc1ccc(Nc2nc(-c3ccc4c(c3)NC(=O)CO4)cs2)cc1,u,-11.8%,-7.8,16.4µM*
COc1cc(OC)c(N(C)S(=O)(=O)c2cccc(C(=O)OCC(=O)N(C)Cc3ccccc3)c2)cc1Cl,-15.9,x,x,x
COc1ccc(C(=O)N(Cc2ccco2)Cc2cccs2)c(OC)c1,15.0,x,x,x
Cc1ccc(CNC(=O)CSc2c3c(nc4cc(Cl)ccc24)CCCC3)o1,-11.3,17.8µM*,0.7,-2.0%
O=C(Cc1ccccc1)n1nc(-c2ccco2)nc1SCc1ccccc1,3.0,13.2%,-3.3,u
CC(C)(C)c1cc(CCC(=O)Nc2ccncc2)cc(C(C)(C)C)c1O,-16.1,x,x,x
CCn1c(SCC(=O)Nc2ccc(OC)cc2)nc2nc3c(cc2c1=O)COC(C)(C)C3,4.8,6.1%,-3.1,20.6µM*

# Assay outcomes deposited in PubChem BioAssay by National Center for Advancing Translational Sciences (NCATS).
